Source: PubChem BioAssay
L3MBTL1 block – L3MBTL1 (human) inhibition; Potency, µM (series often up to 57.1 µM), without a hit: top-dose activity, negative = inhibition, most hits filed as inhibitors; 230,000 tested, 0.66% active; Q9Y468; AlphaScreen L3MBTL1–H3K9me1 peptide binding; AID 485360; also: nearly all actives have a fitted effect of over 60% in size
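AlphaScreen proximity signal between nickel-chelate acceptor and streptavidin donor beads (final 10 ug/mL) reports binding of 50 nM L3MBTL1 to 75 nM biotin-H3 K9me1 peptide; complex incubated with compounds 30 min at room temperature; cefsulodin titration as control.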
BLM helicase inh – blocks DNA unwinding by human BLM helicase | P54132 | Potency, µM (top dose mostly 56.1 µM), for the others: at the highest dose activity change, negative = inhibition, hits mostly inhibitors | 350,000 tested, 0.2% active | AID 2528 | recombinant BLM DNA unwinding, fluorescence dequenching;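 also: plate controls were vehicle for no effect and no enzyme for full effect; nearly all actives have a fitted effect of over 35% in size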
KDM4E inh – JMJD2E (human) inhibition | B2RXH2 | JMJD2E catalytic domain, FDH-coupled NADH fluorescence (FDH is formaldehyde dehydrogenase) | Potency, µM (series often up to 57.1 µM), for the others: at the highest dose activity change, negative = inhibition, actives largely listed as inhibitors | 230,000 tested, 1.6% active | AID 2147; active = well fitted inhibition curve with a large enough effect, not every such curve was filed as active; inconclusive = small, poorly fitted or top-dose-only effect, or another doubt; inactive = no such curve, though single readings can be large or run the other way;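 also: 0% = wells with enzyme and -100% = buffer wells without enzyme; nearly all actives have a fitted effect of over 50% in size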
GCN5L2 inh – blocks human GCN5L2 histone acetyltransferase; AID 504327; GCN5L2 HAT assay, ThioGlo1 CoA-SH fluorescence; Potency, µM (series often up to 58.9 µM), for inactives: top-dose activity change, negative = inhibition, most hits filed as inhibitors; 390,000 tested, 0.21% active
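Enzyme at 20nM final was mixed with library compounds for 15 min at room temperature. Peptide H3(1-25) at 75uM, acetyl-CoA at 70uM and ThioGlo1 at 50uM were then added. Plates were read immediately and after 20 min (Ex340nm/Em540nm).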
RECQ1 inh – inhibitors of human RECQ1 DNA helicase. 240,000 tested, 0.54% active. AID 2549. P46063. RECQ1 DNA unwinding, red fluorescence kinetic read. Potency, µM (top dose mostly 57.3 µM), for inactives: at the highest dose activity, negative = inhibition, most hits filed as inhibitors;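 also: plate controls were vehicle for no effect and no enzyme for full effect; nearly all actives have a fitted effect of over 30% in size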
Target sequence (P46063 whole entry, looked up): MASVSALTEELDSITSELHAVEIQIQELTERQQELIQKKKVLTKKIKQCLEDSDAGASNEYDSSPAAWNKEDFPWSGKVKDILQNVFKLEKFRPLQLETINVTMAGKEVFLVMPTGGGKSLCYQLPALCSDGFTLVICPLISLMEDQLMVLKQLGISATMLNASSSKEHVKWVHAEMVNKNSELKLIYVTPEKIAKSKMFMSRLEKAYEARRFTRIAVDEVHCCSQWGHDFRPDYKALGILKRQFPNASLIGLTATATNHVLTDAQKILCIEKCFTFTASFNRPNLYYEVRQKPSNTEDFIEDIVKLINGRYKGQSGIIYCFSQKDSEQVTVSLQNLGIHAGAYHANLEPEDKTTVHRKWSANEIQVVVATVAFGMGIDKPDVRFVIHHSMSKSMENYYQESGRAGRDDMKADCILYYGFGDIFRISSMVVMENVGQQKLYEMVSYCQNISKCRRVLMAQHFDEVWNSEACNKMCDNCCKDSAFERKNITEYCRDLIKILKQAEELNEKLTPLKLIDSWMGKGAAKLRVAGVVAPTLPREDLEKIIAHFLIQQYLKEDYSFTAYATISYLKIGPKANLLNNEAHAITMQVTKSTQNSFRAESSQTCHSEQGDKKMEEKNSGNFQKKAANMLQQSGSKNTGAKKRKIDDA
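50 nM RECQ1T1 preincubated 15 min with compound in Tris pH 8.0 buffer with MgCl2, DTT, Tween-20 and 2.5 ug/ml poly(dI-dC); started with 200 nM TAMRA/BHQ-2 forked duplex and 2 mM ATP. Unwinding read as fluorescence (525/598 nm), two reads 2 h apart.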
APEX1 inh – blocks human APE1 abasic DNA cleavage; P27695; recombinant APE1, TAMRA/BHQ-2 abasic DNA cleavage fluorescence; Potency, µM (top dose mostly 65.8 µM), without a hit: at the top dose activity change, negative = inhibition, most hits filed as inhibitors; 350,000 tested, 0.35% active;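 also: plate controls were vehicle for no effect and reference inhibitor for full effect; nearly all actives have a fitted effect of over 55% in size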
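APE1 at 0.75 nM final was preincubated with compound 15 min at room temperature, then 50 nM double-stranded THF abasic-site substrate (5'-TAMRA/3'-BHQ-2) was added. Fluorescence (ex 525/em 598 nm) was read kinetically; third-minus-first read gave activity.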
An asterisk follows results filed as active; i = inactive; u = inconclusive; x = not tested or not shown; ! = not confirmed by another sample; [ ] = dose if it differs, or a comment. Shown is part of a subset that was picked to be rich in hits. Unless noted, calls follow the shape of the dose curve; as a rule, active = well fitted curve in the direction sought with a large enough effect; inconclusive = small, poorly fitted or top-dose-only effect, or another doubt; inactive = no such curve, though single readings can be large; an effect the other way counts as inactive or inconclusive. Unless noted, % is scaled to controls: 0 for no effect and ±100 for the full control effect; potency is read from the fitted curve at half-maximal effect.

SMILES	L3MBTL1 block	BLM helicase inh	KDM4E inh	GCN5L2 inh	RECQ1 inh	APEX1 inh
O=C(N/N=C/c1c(O)n(-c2cccc3ccccc23)c(=O)[nH]c1=O)c1ccncc1	u	0%	13µM*	-11%	0%	0%
CC(C)C[C@H](NC(=O)[C@H](CC(C)C)NC(=O)[C@H](Cc1ccccc1)NC(=O)[C@@H](N)Cc1ccc(O)cc1)C(=O)N[C@@H](CCCN=C(N)N)C(=O)N[C@@H](CC(N)=O)C(=O)N1CCC[C@H]1C(=O)O	x	1%	x	0%	9%	-1%
C[N+]1(C)[C@@H]2CC(OC(=O)[C@@H](CO)c3ccccc3)C[C@@H]1[C@H]1O[C@H]12 (some centres undefined)	x	-1%	x	14%	x	x
CN1CC[C@]2(C)c3cc(O)ccc3N(C)[C@@H]12	x	-11%[21.4 µM]	2.2µM*	8%[21.4 µM]	i	-1%[21 µM]
CC(=O)/C=C/c1ccccc1	-11%	x	x	-1%	-20%	-1%
O=C1NC(=S)N(c2ccccc2)C(=O)/C1=C/c1ccco1	0%[2.29 µM]	22µM*	x	u	x	17µM*
CN(C)c1ccc(/C=C2/C(=O)NC(=O)N(Cc3ccco3)C2=O)cc1	u	-6%	-30%	-9%	u	28µM*
C=CC(=O)OCC(C)C	x	x	x	x	4%	15%
CCOc1ccc(-n2c(O)c(C=Nc3ccc(N(CC)CC)cc3)c(=O)[nH]c2=O)cc1	x	-5%	-6%	4%	0%	-1%
O=C(Nc1cccc(C(=O)Nc2cc(C(=O)Nc3ccc([S+](=O)([O-])[O-])c4cc([S+](=O)([O-])[O-])cc(SOOO)c34)ccc2F)c1)Nc1cccc(C(=O)Nc2cc(C(=O)Nc3ccc([S+](=O)([O-])[O-])c4cc([S+](=O)([O-])[O-])cc([S+](=O)([O-])[O-])c34)ccc2F)c1	x	126%	x	-23%	11µM*	2.8µM*
COc1ccc(/C=C2/C(=O)N(Cc3ccco3)C(=O)N(C(C)C)C2=O)cc1	u	-22%	u	u	25µM*	22µM*
C#CCOS(=O)OC1CCCCC1Oc1ccc(C(C)(C)C)cc1 (centres undefined)	x	0%	u	-19%	-8%	0%
O=C1/C(=C\c2ccccc2)C[C@@]2(O)[C@H]3Cc4ccc(O)c5c4[C@@]2(CCN3CC2CC2)[C@H]1O5	x	x	x	4%	i	1%
Cc1ccc(/C=C2\C(=O)NC(=S)N(c3ccc(F)cc3)C2=O)o1	16µM*	-4%	x	u	x	45%
CN1CCC2(CC1)NC(=O)c1ccccc1N2	x	-2%	u	-25%	13%	u
Cn1c(O)c(C(c2ccncc2)c2c(O)n(C)c(=S)n(C)c2=O)c(=O)n(C)c1=S	x	-1%	-2%	-13%	i	-6%
CC(C)n1c(O)c(C2c3cc(Cl)ccc3Oc3[nH]c(=O)n(C(C)C)c(=O)c32)c(=O)[nH]c1=O (centres undefined)	-9%	0%	u	28µM*	-3%	0%
CC(=O)C1=C(O)[C@@H]2[C@@H]3c4c[nH]c5cccc(c45)C[C@@H]3C(C)(C)N2C1=O	x	3%	13µM*	-6%	-5%	u
CS(=O)(=O)N1CCC2(CCCN(Cc3ccncc3)C2)CC1	x	3%	x	8%	-3%	4%
CCOC(=O)C(C)Oc1cc(C)cc2oc(=O)c3c(c12)CCCC3 (centres undefined)	14%	-10%	13µM*	-4%	-5%	-3%
C=CCN1C(=O)NC(=O)/C(=C/c2cc3c4c(c2)CCCN4CCC3)C1=O	28µM*	u	20µM*	-30%	32µM*	u
CCN1C(=O)C(=C/C=C/c2ccco2)C(=O)N(CC)C1=S	13µM*	11%	16µM*	-8%	-22%	u
C=CCN1C(=O)NC(=O)/C(=C/c2cnc(SC)nc2)C1=O	2%	0%	u	-3%	i	-3%
O=C(O)Cc1cccnc1C(=O)O	x	1%	1.6µM*	-3%	-15%	-5%
CC[n+]1c(-c2ccccc2)c2cc(N)ccc2c2ccc(N)cc21	x	u	u	u	32µM*!	32µM*!
CC1=C(O)C(=O)C=C2C1=CC=C1[C@]2(C)CC[C@@]2(C)C3C[C@](C)(C(=O)O)CC[C@@]3(C)CC[C@@]12C (some centres undefined)	x	-18%	u	13µM*	-12%	-1%
Cc1ccc(/C=C2/C(=O)NC(=O)N(CCc3ccc(F)cc3)C2=O)o1	-6%	-2%	-8%	-14%	-12%	6%
C=CCN1C(=O)NC(=O)/C(=C\c2ccc(-c3ccccc3[N+](=O)[O-])o2)C1=O	-6%	-4%	-23%	-11%	-3%	-8%
